Results published in PubChem BioAssay (NCI).
The panel holds about 83,000 compounds, 20% with a hit somewhere; the sample as a whole holds those more often.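 Treatment: one concentration, 48 hours, 96-well format. Scoring: percent growth, with anything below 10 considered active.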 Unmarked numbers belong to inactive results. Active and inactive are the calls of the source.

Assays:
Experiment in all cases: NCI-60 one-dose screen, 48 h (100 = growth as untreated, 0 = no growth, -100 = all killed)
Conditions in all cases: 10 µM unless noted
T-47D breast = tested on: T-47D breast
BT-549 breast = tested on: BT-549 breast
MDA-MB-435 melanoma = tested on: MDA-MB-435 melanoma
SW-620 colon = tested on: SW-620 colon
MCF7 breast = tested on: MCF7 breast
HCT-116 colon = tested on: HCT-116 colon
HCC-2998 colon = tested on: HCC-2998 colon
KM12 colon = tested on: KM12 colon

Structure (SMILES) | growth (T-47D breast) | growth (BT-549 breast) | growth (MDA-MB-435 melanoma) | growth (SW-620 colon) | growth (MCF7 breast) | growth (HCT-116 colon) | growth (HCC-2998 colon) | growth (KM12 colon)
O=C(O)c1cccc(N/C=C/C(=O)c2cc3cc(Br)ccc3oc2=O)c1 | 90.5% | 86.1% | 96.5% | 98.1% | 88.4% | 93.3% | 105% | 95.8%
CCCCCCCCCCCCCCCCOC(=O)c1c(C)[nH]c(/C=C2\N=C(c3ccc[nH]3)C=C2OC)c1C | 31.2% | 55.1% | 15.7% | 10.9% | 8.67% (active) | -0.291% (active) | 24.3% | 22.7%
COc1ccc(/C(C)=C(\c2ccc(OCCN3CCCCCC3)cc2)c2ccc(OC(=O)c3ccccc3)cc2)cc1 | 43.4% | 63.6% | 63% | 44.8% | 13.5% | 19.4% | 77.5% | 38.4%
COc1ccc2nc(Cl)c(/C=C/C(=O)c3ccc(NC(=O)CSc4nnc(-c5ccc(Cl)c(Cl)c5)n4-c4ccccc4)cc3)cc2c1 | 83.5% | 80% | 95.6% | 92.3% | 82.5% | 68.6% | 105% | 98.4%
CCc1ccc(CCC(=O)Nc2ncc(Cc3ccc(Cl)cc3)s2)o1 | 37% | 61.3% | -64.3% (active) | 18.6% | 20% | 29.3% | 46.9% | 21.6%
O=C(NCc1ccccc1O)c1cccc2ccccc12 | 59.7% | 68.8% | 76.9% | 87.6% | 83.9% | 69.1% | 89.9% | 85%
COC(=O)c1c2c(c(C)[n+]([O-])c1C)C(=O)C=CC2=O | -12.6% (active) | -90.3% (active) | -61.4% (active) | -19.5% (active) | -59.4% (active) | -14% (active) | -61.3% (active) | 4.57% (active)
O=C(CCCCCCN1CC(=O)N2[C@@H](c3ccc(Cl)cc3)c3[nH]c4ccccc4c3C[C@H]2C1=O)NO | 42.1% | 77.2% | 53.9% | 62.9% | 46.2% | 38.6% | 81.2% | 75.1%
C/C(=N\O)C(=O)NCCCCCC(=O)Nc1ccccc1 | 86.5% | 88.6% | 101% | 104% | 95.1% | 100% | 101% | 103%
Cc1ccc(C)c2c1C(O)(C#Cc1ccccc1)c1ccccc1C2(O)C#Cc1ccccc1 (centres undefined) | 38.5% | 68% | 47.9% | 53.5% | 28.9% | 43.3% | 87.4% | 50.1%
CN1CCN(CCCOC(=O)c2c3c(n4ccccc24)C(=O)c2ncccc2C3=O)CC1 | 47.6% | 24.9% | -40.4% (active) | -57.2% (active) | -45.9% (active) | -29.5% (active) | 29.9% | 17.5%
CC1(C)O[C@H]2OC3CCC(=O)CC3(O)[C@H]2O1 (some centres undefined) | 91.8% | 104% | 112% | 105% | 108% | 95.1% | 98.7% | 102%
Cc1nn(-c2ccccc2)c(/N=C/N(C)C)c1/C=C/C(=O)c1ccc(Cl)cc1 | 101% | 87.3% | 98.4% | 93.3% | 85.9% | 74.7% | 101% | 101%
Cc1[nH]c(/C=C/C(=O)c2ccc(C(F)(F)F)c(F)c2)c(C)c1C(=O)NCC(C)C | 88.2% | 111% | 103% | 102% | 86% | 96.7% | 98.9% | 101%
COc1cc(-c2nc3ccc(C)cc3[nH]2)ccc1OCC(=O)N=Nc1c(O)[nH]c2ccc(Cl)cc12 | -43.2% (active) | 68.5% | -2.5% (active) | -58.9% (active) | -64.9% (active) | -34.9% (active) | -32.5% (active) | -40.1% (active)
Cc1[nH]c(C(=O)Nc2cccc(OC3CCNCC3)c2)c(Cl)c1Cl | 87.9% | 84.6% | 43% | 0.537% (active) | 47.4% | 46.2% | 2.97% (active) | 57%
COc1cccc(NC(=O)c2cccc(C3CCc4c(cc(OC)c(OC)c4OC)O3)c2)c1 (centres undefined) | 20.5% | 41.5% | 79.6% | 100% | 74.3% | 62.4% | 81.4% | 81.5%
N#Cc1c(-c2ccccc2)nc2c(c(-c3ccccc3)nn2-c2ccccc2)c1-c1ccc(N2CCOCC2)cc1 | 96.7% | 99.8% | 90.5% | 45.6% | 57.6% | 65.5% | 107% | 95.7%
CCN(CC)c1ccc(N2C(=O)/C(=C/c3cccs3)SC2=S)cc1 | 83% | 102% | 95.4% | 103% | 89.9% | 95.9% | 110% | 100%
C/C(=N\Nc1nc(C)cs1)c1cc2ccccc2o1 | 21.4% | 99.3% | 105% | 100% | 74.2% | 79.3% | 112% | 95.5%
CCOC(=O)c1c(C)c2c(n1C)CSc1cc(S(=O)(=O)c3ccccc3)c(=O)[nH]c1-2 | 12.3% [100 µM] | 3.95% [100 µM] (active) | 19.3% [100 µM] | 35.9% [100 µM] | 13.8% [100 µM] | 11% [100 µM] | 20.3% [100 µM] | 16.5% [100 µM]
O=c1ccc2nc(C(F)(F)F)nn(-c3ccccc3)c-2c1 | -40.8% (active) | 69.2% | 62.3% | -63.3% (active) | -49.3% (active) | 35.2% | 102% | 96.8%
Oc1c(CN2CCCC2)cc(COCc2ccccc2)c2cccnc12 | 5.66% (active) | 27.2% | 33.5% | 22.3% | 10% (active) | 9.16% (active) | 49.7% | 28.7%
COc1ccc(-c2ccc(=O)oc2C#Cc2cc(OC)c(OC)c(OC)c2)cc1O | 38.8% | -16.9% (active) | -78% (active) | -30.3% (active) | 3.79% (active) | -30.4% (active) | 221% | 3.09% (active)
CN(C)c1ccc(/C=C/C(=O)c2ccccc2)cc1 | 68.5% | 81.3% | 28.6% | 63.5% | 44.7% | 67.5% | 97.5% | 51.4%
COc1ccc(C2=NN(C(C)=O)C(c3ccc(Oc4ccnc5cc(Cl)ccc45)c(OC)c3)C2)cc1 (centres undefined) | 16.2% | 79.5% | 57% | 74.3% | 37.6% | 25% | 57.2% | 72.9%
O=C(/C=C/c1ccccc1)Nc1ncc(Cc2ccccc2)s1 | 26.1% | 42.9% | -40.9% (active) | 24.6% | 17.2% | 11.6% | 11.9% | 6.06% (active)
CNCc1cccc2c1OCCOCCN(C)C(=O)CN(C)S(=O)(=O)c1ccc(cc1)-c1cnc(N)c(n1)C(=O)N2 | -9.54% (active) | 92.4% | -91.8% (active) | -4.13% (active) | 11.6% | -69% (active) | 28% | 9.24% (active)
